Screening data (PubChem)
An excerpt weighted towards active compounds, which were near 12% of everything screened.
Sfp PPTase inh: Sfp phosphopantetheinyl transferase inhibition. Potency, µM, actives largely listed as inhibitors. Biochemical Sfp PPTase activity, qHTS. Q9F4F7. 310,000 compounds, 3.5% hits. AID 1490;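 also: the enzyme is Sfp with the accession as filed and its product quenches rhodamine fluorescence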
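Sfp 15 nM + cpd, 15 min RT; start w/ rhodamine-CoA 5 uM, BHQ-2-YbbR 12.5 uM (final); 50 mM Hepes pH 7.6, 10 mM MgCl2, 0.01% NP-40, 0.01% BSA; read 525/598 nm at 0 and 30 min.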
G9a inh: inhibitors of human histone lysine methyltransferase G9a; G9a H3K9 monomethylation, AlphaScreen, 2 h; Potency, µM (doses to about 102 µM), most hits filed as inhibitors; 350,000 compounds, 8.8% hits; also: nearly all actives have a fitted effect of over 75% in size
Target sequence (Q96KQ7 913-1193 limits assumed): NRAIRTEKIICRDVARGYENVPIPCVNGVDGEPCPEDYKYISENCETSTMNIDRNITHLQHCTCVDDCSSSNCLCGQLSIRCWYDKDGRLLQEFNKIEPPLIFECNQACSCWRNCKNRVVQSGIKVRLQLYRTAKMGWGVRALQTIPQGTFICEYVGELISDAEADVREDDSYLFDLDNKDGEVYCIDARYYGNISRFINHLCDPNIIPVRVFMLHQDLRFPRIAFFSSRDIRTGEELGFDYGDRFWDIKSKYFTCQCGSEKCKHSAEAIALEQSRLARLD
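AlphaScreen detection with an anti-monomethyl H3K9 antibody quantified product after a 2 h room-temperature reaction containing 500 nM biotinylated H3K9 peptide, 20 µM SAM and 20 nM enzyme, which had been preincubated 15 min with compound.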
JMJD2A Tudor inh: JMJD2A Tudor domain (human) inhibition; O75164; AlphaScreen JMJD2A-Tudor / H3K4me3 peptide binding; Potency, µM (titrated, usually from 114 µM), actives largely listed as inhibitors; 390,000 compounds, 4.4% hits; AID 504339; also: nearly all actives have a fitted effect of over 50% in size
HP1b chromo inh: blocks HP1-beta chromodomain binding to methylated histone tails | P83916 | AlphaScreen HP1-beta / biotin-H3K9me3 peptide binding | Potency, µM (doses to about 114 µM), usual class: inhibitors | 390,000 compounds, 0.56% hits | AID 540317; also: nearly all actives have a fitted effect of over 70% in size
Target sequence (P83916 whole entry, looked up): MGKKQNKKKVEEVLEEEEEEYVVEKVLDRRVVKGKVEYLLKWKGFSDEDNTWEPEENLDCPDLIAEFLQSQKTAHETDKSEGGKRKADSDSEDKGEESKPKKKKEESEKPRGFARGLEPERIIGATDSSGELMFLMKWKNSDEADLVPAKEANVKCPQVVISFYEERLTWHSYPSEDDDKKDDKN
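HP1-beta protein (50 nM final) preincubated 30 min at room temperature with biotinylated H3(1-18)K9me3 peptide (50 nM) in PBS pH 7.4, 0.01% Tween-20, then compound added for 30 min. AlphaScreen streptavidin donor/nickel chelate acceptor beads (10 ug/mL final), 30 min dark, luminescence read.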
TDP1 inh: blocks human tyrosyl-DNA phosphodiesterase 1 | recombinant TDP1, AlphaScreen DNA substrate cleavage | AID 485290 | Potency, µM (highest dose often 130 µM), actives largely listed as inhibitors | 350,000 compounds, 0.28% hits | Q9NUW8; also: nearly all actives have a fitted effect of over 40% in size
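Here, a 5' biotin and 3' phosphotyrosine-FITC DNA oligonucleotide reports Tdp1 activity: intact substrate bridges AlphaScreen beads, while cleavage leaves a 3' phosphate and drops signal. All incubations at room temperature.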
BAZ2B block: blocks human BAZ2B; AlphaScreen BAZ2B-H3K14Ac peptide displacement; Potency, µM (highest dose often 114 µM), hits mostly inhibitors; 360,000 compounds, 4.4% hits; AID 504333; also: nearly all actives have a fitted effect of over 60% in size
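BAZ2B (50 nM) with biotin-H3(5-23)K14Ac peptide (50 nM) in PBS pH 7.4, 0.01% Tween-20, preformed 30 min, then compound 30 min at room temperature; top concentration 110uM. AlphaScreen streptavidin donor/nickel chelate acceptor beads (10 ug/mL final), 20 min dark, signal read.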
Large screens that a line does not name were inactive. Calls follow the shape of the dose curve; as a rule, active = well fitted curve in the direction sought with a large enough effect; inconclusive = small, poorly fitted or top-dose-only effect, or another doubt; inactive = no such curve, though single readings can be large; an effect the other way counts as inactive or inconclusive.

CNC(=S)N1N=C(c2ccc(C)cc2)CC1c1cc(OC)ccc1OC (configuration not stated)	JMJD2A Tudor inh inconclusive, BAZ2B block inconclusive (no result: G9a inh)
Cc1cccc(NC(=O)c2ccc(F)c(S(=O)(=O)NCc3ccco3)c2)c1	G9a inh 50µM, BAZ2B block inconclusive
CCn1cc(C(=O)NCCC(C)C)c(=O)c2cc(F)c(N3CCN(C(=O)c4ccco4)CC3)cc21	JMJD2A Tudor inh inconclusive, BAZ2B block inconclusive
N#C/C(=C/c1cn(-c2ccccc2)nc1-c1cccc(S(=O)(=O)N2CCCC2)c1)C(=O)NCc1ccco1	G9a inh 50µM
COC(=O)/C=C1/S/C(=N/NC(=O)c2ccccc2C)NC1=O	G9a inh 2µM, JMJD2A Tudor inh inconclusive, BAZ2B block 56µM
CC(C)C[C@H](NC(=O)CNC(=O)[C@H](C)NC(=O)[C@H](CC(C)C)NC(=O)[C@H](CCCNC(=N)N)NC(=O)[C@H](Cc1cnc[nH]1)NC(=O)[C@@H](NC(=O)[C@@H](N)C(C)C)[C@@H](C)O)C(=O)N[C@@H](CC(C)C)C(=O)N[C@@H](CO)C(=O)N[C@@H](CCCNC(=N)N)C(=O)N[C@@H](CO)C(=O)NCC(=O)NCC(=O)N[C@H](C(=O)N[C@H](C(=O)N[C@@H](CCCCN)C(=O)N[C@@H](CC(N)=O)C(=O)N[C@@H](CC(N)=O)C(=O)N[C@@H](Cc1ccccc1)C(=O)N[C@H](C(=O)N1CCC[C@H]1C(=O)N[C@H](C(=O)N[C@@H](CC(N)=O)C(=O)N[C@H](C(=O)NCC(=O)N[C@@H](CO)C(=O)N[C@@H](CCCCN)C(=O)N[C@@H](C)C(=O)N[C@@H](Cc1ccccc1)C(N)=O)C(C)C)[C@@H](C)O)C(C)C)C(C)C)C(C)C	none (no result: G9a inh, JMJD2A Tudor inh, HP1b chromo inh, BAZ2B block)
O=C(CCCCCn1c(SCc2ccncc2)nc2ccccc2c1=O)NCc1ccco1	G9a inh inconclusive, JMJD2A Tudor inh 25µM, BAZ2B block 50µM (no result: TDP1 inh)
COc1cccc(CNC(=O)CCC2CCCN(C(=O)c3cc(C)on3)C2)c1 (configuration not stated)	none
COCCn1c(SCC(=O)c2ccc(CNC(C)=O)o2)nc2ccccc2c1=O	JMJD2A Tudor inh 79µM
Oc1ccccc1C(=S)N1CCN(C(=S)c2ccccc2O)CC1	Sfp PPTase inh 28µM, G9a inh 3.5µM, HP1b chromo inh inconclusive (no result: TDP1 inh)
Cc1occc1-c1nnc(SCC(=O)c2ccc(F)cc2)n1Cc1ccco1	Sfp PPTase inh inconclusive, G9a inh 10µM, BAZ2B block 50µM
COc1ccc(C2CC(=O)n3nc(C45CC6CC(CC(C6)C4)C5)nc3S2)cc1OC (configuration not stated)	G9a inh 11µM
O=C(CSc1nnc(SCc2cccc3ccccc23)s1)N/N=C/c1c[nH]c2ccccc12	G9a inh inconclusive
CCN1C(=O)/C(=C\C(=O)c2cccs2)c2cc(Br)ccc21	Sfp PPTase inh 20µM, G9a inh inconclusive, JMJD2A Tudor inh 28µM, HP1b chromo inh 22µM, BAZ2B block 16µM
CCCN1C(=O)/C(=C/c2c(NCCCOCC)nc3c(C)cccn3c2=O)SC1=S	none
O=C(NNS(=O)(=O)c1ccccc1[N+](=O)[O-])c1cccc([N+](=O)[O-])c1	JMJD2A Tudor inh 10µM
COCCCN1C(=O)C(=O)/C(=C(/O)c2ccc(OC(C)C)c(C)c2)C1c1ccncc1 (configuration not stated)	G9a inh 40µM, BAZ2B block inconclusive
COc1ccc2c(CCNC(N)=S)c[nH]c2c1	JMJD2A Tudor inh 20µM, BAZ2B block 89.1µM
C/C(CC(=O)Nc1ccc(Cl)c(C(F)(F)F)c1)=N\NC(N)=S	G9a inh inconclusive
Cc1cc(N2C(=O)C(O)=C(C(=O)c3ccc(C)o3)C2c2cccc(Oc3ccccc3)c2)no1 (configuration not stated)	JMJD2A Tudor inh 35.5µM (no result: G9a inh)
Cn1c(=O)[nH]c(=O)c2c1nc(Br)n2C/C=N/Nc1ccccc1	Sfp PPTase inh 56µM, G9a inh inconclusive, BAZ2B block inconclusive
CC(=O)Nc1ccc(S(=O)(=O)N(Cc2cccnc2)Cc2cc3ccccc3[nH]c2=O)cc1	none
Cc1cccc(C(=O)NCC(c2cccs2)S(=O)(=O)c2cccs2)c1 (configuration not stated)	none (no result: Sfp PPTase inh)
Cn1c(/C=N/O)nc2ccccc21	none (no result: G9a inh, TDP1 inh)
COC(=O)CCC(=O)OC1(C)C(=O)C2=CN(Cc3ccc(OC)cc3)C(c3ccc(OC)cc3)=CC2=C(Br)C1=O (configuration not stated)	JMJD2A Tudor inh 50µM, HP1b chromo inh inconclusive (no result: G9a inh, BAZ2B block)
COc1ccc(CCN2C(=O)/C(=C\c3ccco3)SC2=S)cc1OC	Sfp PPTase inh 18µM, G9a inh 45µM, BAZ2B block 8.9µM
CC(=O)Nc1ccc(S(=O)(=O)NCC(CCC(=O)O)C(F)(F)F)cc1 (configuration not stated)	JMJD2A Tudor inh 16µM
Fc1ccccc1N1CCN(c2nccn3nc(-c4ccc(Br)cc4)cc23)CC1	none (no result: Sfp PPTase inh)
COc1ccccc1NC(=O)c1ccc(S(=O)(=O)NCc2ccco2)cc1	none
Cc1nn(-c2ccccc2)c2c1N(CCCC(=O)NCc1ccc(N(C)C)cc1)C(=O)CS2	G9a inh inconclusive, JMJD2A Tudor inh 56µM, BAZ2B block inconclusive (no result: Sfp PPTase inh)
Cc1cc(SCC(=O)N2CCCC2=O)nc2c(C)cccc12	none (no result: Sfp PPTase inh, TDP1 inh)
S=C(NCc1ccco1)Nc1ccc(N2CCOCC2)cc1	G9a inh inconclusive
